Compounds without any hit were thinned out: in the full panel of roughly 83,000, 20% have a hit.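 Growth was measured after 48 h exposure to one concentration of compound in 96-well plates. Values under 10 count as active.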 Values without a mark were called inactive. Calls of active or inactive are those of the source.
Experiments:
Assay in all cases: NCI-60 one-dose screen, 48 h (100 = growth as untreated, 0 = no growth, -100 = all killed)
Details in all cases: 10 µM unless noted
EKVX NSCLC = test system: EKVX NSCLC
SN12C renal = test system: SN12C renal
UO-31 renal = test system: UO-31 renal
TK-10 renal = test system: TK-10 renal
ACHN renal = test system: ACHN renal
CAKI-1 renal = test system: CAKI-1 renal
A498 renal = test system: A498 renal
CCRF-CEM leukemia = test system: CCRF-CEM leukemia
MOLT-4 leukemia = test system: MOLT-4 leukemia
SR leukemia = test system: SR leukemia

SMILES	growth (EKVX NSCLC)	growth (SN12C renal)	growth (UO-31 renal)	growth (TK-10 renal)	growth (ACHN renal)	growth (CAKI-1 renal)	growth (A498 renal)	growth (CCRF-CEM leukemia)	growth (MOLT-4 leukemia)	growth (SR leukemia)
O=c1c2cc(F)ccc2sc2c(NCCCNCCO)nc3ccc(Cl)cc3c12	88.8%	67.4%	58.5%	77.1%	60.8%	27.8%	60.7%	13.7%	18.7%	–
COc1cc(/C=C/C(=O)c2c(C)nc3ccccc3c2/C=C/c2ccccc2)cc(OC)c1OC	26.9%	11.1%	27.4%	10.1%	-27.4% (active)	30.8%	40.6%	4.76% (active)	-0.744% (active)	–
COC(=O)C1(C)CCC[C@]2(C)[C@H]3C[C@H]4C(C(C)C)=C[C@]3(CC[C@@H]12)[C@H]1[C@@H]4[C@@H](OCC#CCN2CCOCC2)CC[C@@H]1OCC#CCN1CCOCC1 (stereo partly specified)	67.2%	81.1%	72.9%	98%	92.3%	80%	101%	72%	70%	88.3%
O=C(COc1cc(O)c2c(=O)cc(-c3ccccc3)oc2c1)Nc1ccccc1C(F)(F)F	51.4%	27.7%	17.1%	-13.9% (active)	17.8%	22.3%	55.9%	58.6%	52.1%	–
NCCOc1ncccc1/C=C1\c2ccccc2-c2ccc([N+](=O)[O-])cc21	-19% (active)	-62% (active)	-99.2% (active)	-74.9% (active)	-89.4% (active)	-39.3% (active)	-89% (active)	8.64% (active)	-3.92% (active)	1.14% (active)
O=C1c2cc(Br)ccc2Oc2cc([N+](=O)[O-])ccc2N1c1ccc(I)cc1F	91.9%	94.2%	73%	112%	99.7%	84.9%	98.9%	96.8%	85%	–
O=C1NC(=O)C(=Cc2cn(Cc3cn(Cc4ccc(Cl)cc4Cl)nn3)c3ccccc23)C(=O)N1	104%	90.4%	63.9%	68.8%	102%	56.3%	38.3%	76.4%	84.6%	–
CC[C@]1(O)C[C@@H]2CN(CCc3c([nH]c4ccccc34)[C@@](C(=O)OC)(c3cc4c(cc3OC)N(C)[C@H]3[C@@](O)(C(=O)OC)[C@H](OC(C)=O)[C@]5(CC)C=CCN6CC[C@]43[C@@H]65)C2)C1	38.8%	27%	41.6%	45.5%	30.1%	4.83% (active)	-12.5% (active)	13.8%	26.5%	–
Cc1nc2ccccc2c(/C=C/c2ccc(F)cc2)c1C(N)=O	94.8%	102%	80.9%	134%	100%	87.2%	89.2%	93.6%	111%	–
CN1CCN(Cc2ccc(C(=O)Nc3cncc(C#Cc4cnc5cccnn45)c3)cc2C(F)(F)F)CC1	75%	48.1%	21.5%	82.8%	25.6%	13.9%	11.3%	32.6%	13.6%	–
O=C(Nc1ccc(F)cc1F)c1cc(I)ccc1O	55.8%	8.12% (active)	2.51% (active)	23.1%	11%	-17.5% (active)	-33.2% (active)	14.1%	7.29% (active)	–
COc1cc(/C=C2\CCC/C(=C\c3cc(CN4CCOCC4)c(O)c(OC)c3)C2=O)cc(CN2CCOCC2)c1O	54.3%	29.3%	52.6%	53.8%	25.1%	46.1%	58.6%	14.8%	11%	38%
CN(C)/C=C1\SC(=Nc2ccc(Cl)cc2)NC1=O	95.6%	92.1%	90.4%	111%	103%	96.1%	94.6%	106%	101%	123%
COc1ccc(/C=C/C(=O)c2ccc(Nc3nc(NCCO)nc(Nc4ccc(Cl)cc4)n3)cc2)cc1	66.6%	86.6%	70.8%	96.2%	67.7%	81.4%	69.2%	48.8%	46.3%	38.4%
O=C(O)c1cn(C2CC2)c2cc(N3CCN(C(=O)C[n+]4ccccc4)CC3)c(F)cc2c1=O	94.4%	97.5%	88.1%	99.3%	103%	94.3%	87.6%	97.4%	104%	107%
COc1ccc(C2C3=C(COC3=O)N(CCO)c3cc4c(cc32)CCC4)cc1 (stereo unspecified)	66.7%	95.1%	75.7%	77.9%	67.7%	48%	73.2%	64.3%	45.4%	35.8%
Cc1ccc(Cc2cnc(NC(=O)CN3C(=O)/C(=C\c4ccccc4)SC3=S)s2)cc1	98.1%	96.6%	89.4%	106%	101%	95.5%	109%	107%	104%	114%
CCN1C(=O)N(CC)C2C1NC(=S)N2/N=C/C=C/c1ccccc1OC (stereo unspecified)	30.9%	26%	46.3%	55.2%	22.9%	28.4%	-4.32% (active)	13.8%	15.7%	12%
COc1ccc2oc(=O)cc(Cn3cc(Cn4cnc5c4c(=O)n(C)c(=O)n5C)nn3)c2c1	103%	95.9%	83.3%	100%	98.7%	95.3%	103%	106%	103%	106%
Cc1nc(Nc2cn[nH]c2C(=O)Nc2ccc(CN3CCN(C)CC3)cc2)c2ccsc2n1	106%	75.4%	59.6%	114%	92.8%	61.5%	66.7%	40.5%	45.8%	5.46% (active)
CNCCNc1nc2ccccc2c2c(=O)c3cc(OC)ccc3sc12	59.2%	66.3%	41.1%	-15.1% (active)	35.4%	48%	45.7%	2.47% (active)	-28.8% (active)	5.19% (active)
COc1ccc2c(c1)C=C1CSCC3=Cc4cc(OC)ccc4OC13O2	40.3%	28.2%	44.5%	60.7%	32.5%	37.1%	4.68% (active)	16.1%	14.3%	27%
COc1cc(/C=C2\CN(C)C/C(=C\c3cc(CN4CCCCC4)c(O)c(OC)c3)C2=O)cc(CN2CCCCC2)c1O	46%	38.2%	57%	57.6%	39%	55.9%	71.1%	19.9%	16.5%	28.5%
CC(C)C[C@H](C(=O)N[C@H](C(N)=O)C(C)C)N1CC=CCN(OCc2ccccc2)S1(=O)=O	114% [2.5 µM]	94.9% [2.5 µM]	83.6% [2.5 µM]	102% [2.5 µM]	97.8% [2.5 µM]	99.4% [2.5 µM]	108% [2.5 µM]	92.4% [2.5 µM]	82.5% [2.5 µM]	93.4% [2.5 µM]
Cc1ccc2[nH]c(=O)cc(-n3nncc3Cn3c4ccccc4c4ccccc43)c2c1	98.2%	101%	73.7%	118%	90%	85%	80%	99.5%	101%	103%
Fc1ccc(Oc2ccc(Nc3ncnc4onc(-c5ccccc5)c34)cc2)cc1	98.9%	84.1%	52.3%	102%	99.8%	93.5%	67%	62.9%	88.7%	102%
CCOC(=O)c1sc(-c2ccc(OS(=O)(=O)c3ccccc3[N+](=O)[O-])c(C=O)c2)nc1C	92.3%	3.63% (active)	57.1%	85.5%	101%	38.8%	-84.6% (active)	12.1%	9.88% (active)	9.06% (active)

Reference: PubChem BioAssay (NCI)
